A number with no mark means an inactive call. Calls of active or inactive are those of the source.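 The calls were made as follows: active = compounds that lower survival of DLD-1 colon cancer cells in the luminescence readout, no cutoff given; inactive = the rest.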

A short description of this experiment: NPC library primary testing for decreased DLD-1 cell viability via CellTiter-Glo (AID 1117346). The following applies: DLD-1 viability, CellTiter-Glo luminescence; at 20 µM (top of the series). (ATP-based viability assays read luminescence as a measure of living cells.)
`CCCc1c2oc(C(=O)O)cc(=O)c2cc2c(=O)cc(C(=O)O)n(CC)c12`: the viability decrease (inhibition) was 15.2%.
Regarding `Nc1ccc(C(=O)N2CC3CC(CN(Cc4ccccc4)C3)C2)cc1`, the viability decrease (inhibition) is 7.3%.
Consider `Nc1ccc(S(=O)(=O)NCc2ccccc2)cc1`, for which the viability decrease (inhibition) is 10.1%.
In the case of `Cc1ccccc1C(=O)Nc1ccc(C(=O)N2CCCC(N(C)C)c3ccccc32)cc1` (stereo not given) it was 59% (active).
As for `CCCCCCCCCCCCCCCC[N+](C)(C)Cc1ccccc1`, the viability decrease (inhibition) is 102% (active).
In the case of `O=C(CCCCCCCCC#CI)Oc1ccccc1` it was 63.9% (active).
Turning to `CCCCOC(=O)CCCCCCCCC(=O)OCCCC`, the viability decrease (inhibition) was 7.6%.
Next, `CCN1/C(=C/C=C/c2sc3ccccc3[n+]2CC)Sc2ccccc21`: 102% (active).
In the case of `CCN1CCCC1=O` it was -9.9%; in that of `CO[C@@H]1[C@@H](O[C@@H]2O[C@H](C)[C@@H](O[C@H]3C[C@@](C)(O)[C@@H](O)[C@H](C)O3)[C@H](N(C)C)[C@H]2O)[C@@H](CC=O)C[C@@H](C)[C@@H](O[C@@H]2CC[C@H](N(C)C)[C@@H](C)O2)/C=C/C=C/C[C@@H](C)OC(=O)C[C@H]1OC(C)=O`, 18.7%; in that of `O=C1OC2(c3ccccc31)c1cc(Br)c(O)c(Br)c1Oc1c2cc(Br)c(O)c1Br`, -5.4%.
Turning to `CC(C)[C@H](N)C(=O)O`, the viability decrease (inhibition) was 14.8%.
Turning to `CCCCCC[C@@H](CCC)C(=O)O`, the viability decrease (inhibition) was 16.9%.
For `CC(=O)SCC(CC(=O)c1ccc(C)cc1)C(=O)O` (stereo not given), the viability decrease (inhibition) was -15.2%.
In the case of `OC1(c2ccc(Cl)cc2)CCNCC1` it was 8.8%.

These data come from PubChem BioAssay.
